# Test results from PubChem BioAssay (EPA / NIEHS).
# Records with an inconclusive call do not appear. Activity calls are given as the source filed them. How the source made its calls: active means hit-call score of the fitted dose curve at least 0.9, where 1 is the maximum; inconclusive means response in the unintended direction; inactive means score below 0.9.
# Legend:
# [1] = molecular target: Estrogen receptor (Homo sapiens) (UniProt P03372); assay: OT_ER_ERaERa_1440: Odyssey Thera (OT) 24-hour HEK293T Protein-Complementation Assay for Estrogen Receptor-alpha/-alpha Homodimer (AID 2283349);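 further: hits raise fluorescence above DMSO for agonists and antagonists alike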
# How it was run: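 Readout is the rise in mean fluorescence from reporter fragment complementation when ERα LBD (aa 310-547) units dimerize in HEK293T cells. Measured 24 h after dosing and analysed as increase over DMSO control.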
# [2] = molecular target: Estrogen receptor (Homo sapiens) (UniProt P03372); assay: OT_ER_ERaERa_0480: Odyssey Thera (OT) 8-hour HEK293T Protein-Complementation Assay for Estrogen Receptor-alpha/-alpha Homodimer (AID 2283351);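 further: rise in fluorescence from reassembled reporter fragments on ERα LBD homodimer in nucleus or whole cell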
# How it was run: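 HEK293T cells stably expressing the human ERα ligand-binding domain (aa 310-547) as a homodimer PCA were dosed with compound for 8 h. Gain of fluorescence intensity versus DMSO vehicle was read by laser scanning cytometry.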
# [3] = molecular target: Androgen Receptor/SRC-1 Co-activator, AR (gene 367) (UniProt P10275); assay: OT_AR_ARSRC1_0960: Odyssey Thera (OT) 16-hour HEK293T Protein-Complementation Assay for Androgen Receptor/SRC-1 Co-activator (AID 2283353);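 further: actives raise the signal above DMSO so potency reflects increased AR and SRC-1 complex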
# How it was run: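 HEK293T cells stably expressing AR and SRC-1 fused to split Venus YFP fragments via (Gly4Ser)2 linkers were dosed for 16 h. Nuclear/cytoplasmic fluorescence ratio at 488 nm, ≥400 cells per image, fitted for gain of signal versus DMSO.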
# [4] = molecular target: Androgen Receptor/SRC-1 Co-activator, AR (gene 367) (UniProt P10275); assay: OT_AR_ARSRC1_0480: Odyssey Thera (OT) 8-hour HEK293T Protein-Complementation Assay for Androgen Receptor/SRC-1 Co-activator (AID 2283354);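 further: hits raise the complementation signal above DMSO so AC50 marks enhancers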
# How it was run: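 HEK293T cells stably expressing AR and SRC-1 fused to split Venus YFP fragments via (Gly4Ser)2 linkers were read 8 h after compound dosing. Complementation was imaged at 488 and 635nm, and nuclear/cytoplasmic fluorescence ratio (488nm) was taken over ≥400 cells; gain-of-signal versus DMSO.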
# [5] = molecular target: human Peroxisome Proliferator-activated Receptor alpha (PPARa), PPARA (gene 5465) (UniProt Q07869); assay: NVS_NR_hPPARa: NovaScreen (NVS) Nuclear Receptor Binding Assay for human Peroxisome Proliferator-activated Receptor alpha (PPARa) (AID 2283359);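 further: activity means loss of TR-FRET signal versus DMSO baseline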
# How it was run: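 Cell-free binding assay with extracted human protein, read by TR-FRET 1 h after chemical dosing. Loss of signal relative to DMSO baseline indicates binding. Primary screen used duplicate single concentration (25 uM); actives followed up in concentration series.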
# PGR (gene 5241) = PGR (gene 5241) (UniProt P06401); assay: NVS_NR_hPR: NovaScreen (NVS) Nuclear Receptor Binding Assay for human Progestron Receptor (PR) (AID 2283360)
# How it was run: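 Cell-free radioligand binding using receptor protein extracted from T47D cells, read by scintillation counting 18 hours after dosing. Loss of signal relative to DMSO baseline indicates displacement; primary screen single concentration 25 uM in duplicate, actives followed in concentration series.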
# [6] = molecular target: chimpanzee Androgen Receptor (AR), AR (gene 747460) (UniProt O97775); assay: NVS_NR_cAR: NovaScreen (NVS) Nuclear Receptor Binding Assay for chimpanzee Androgen Receptor (AR) (AID 2283346);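 further: radioligand displacement from AR measured by scintillation counting in a cell-free assay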
# How it was run: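 Cell-free radioligand displacement using receptor protein extracted from Sf9/Sf21 cells; bound radioligand measured by scintillation counting 72 hours after chemical dosing. Loss of signal versus DMSO baseline indicates binding; primary screen single-concentration in duplicate at 25 uM, actives followed in concentration series.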
# [7] = molecular target: human Thyroid Receptor Alpha (TRa), THRA (gene 7067) (UniProt P10827); assay: NVS_NR_hTRa_Antagonist: NovaScreen (NVS) Nuclear Receptor Binding Assay for human Thyroid Receptor Alpha Antagonism (TRa) (AID 2283362);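 further: activity is loss of signal relative to DMSO baseline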
# How it was run: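 Cell-free binding assay on extracted receptor protein, read 1 h after chemical dosing by AlphaLISA chemiluminescence; loss of signal relative to DMSO baseline marks antagonism. Primary screen ran in duplicate at 25 uM, with concentration series for actives.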
# [8] = molecular target: Estrogen receptor beta (Homo sapiens) (UniProt Q92731); assay: OT_ER_ERbERb_0480: Odyssey Thera (OT) 8-hour HEK293T Protein-Complementation Assay for Estrogen Receptor-beta/-beta Homodimer (AID 2283357);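 further: active means signal gain over DMSO baseline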
# How it was run: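 Readout: increase in mean fluorescence intensity (nucleus for agonists; nucleus plus cytoplasm for antagonists) relative to DMSO, from a reporter-fragment complementation of human ER-beta LBD homodimer in HEK293T cells dosed 8 hours.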
# Chain of Androgen Receptor/SRC-1 Co-activator, AR (gene 367) (P10275 whole entry, looked up, the tested form may be a part): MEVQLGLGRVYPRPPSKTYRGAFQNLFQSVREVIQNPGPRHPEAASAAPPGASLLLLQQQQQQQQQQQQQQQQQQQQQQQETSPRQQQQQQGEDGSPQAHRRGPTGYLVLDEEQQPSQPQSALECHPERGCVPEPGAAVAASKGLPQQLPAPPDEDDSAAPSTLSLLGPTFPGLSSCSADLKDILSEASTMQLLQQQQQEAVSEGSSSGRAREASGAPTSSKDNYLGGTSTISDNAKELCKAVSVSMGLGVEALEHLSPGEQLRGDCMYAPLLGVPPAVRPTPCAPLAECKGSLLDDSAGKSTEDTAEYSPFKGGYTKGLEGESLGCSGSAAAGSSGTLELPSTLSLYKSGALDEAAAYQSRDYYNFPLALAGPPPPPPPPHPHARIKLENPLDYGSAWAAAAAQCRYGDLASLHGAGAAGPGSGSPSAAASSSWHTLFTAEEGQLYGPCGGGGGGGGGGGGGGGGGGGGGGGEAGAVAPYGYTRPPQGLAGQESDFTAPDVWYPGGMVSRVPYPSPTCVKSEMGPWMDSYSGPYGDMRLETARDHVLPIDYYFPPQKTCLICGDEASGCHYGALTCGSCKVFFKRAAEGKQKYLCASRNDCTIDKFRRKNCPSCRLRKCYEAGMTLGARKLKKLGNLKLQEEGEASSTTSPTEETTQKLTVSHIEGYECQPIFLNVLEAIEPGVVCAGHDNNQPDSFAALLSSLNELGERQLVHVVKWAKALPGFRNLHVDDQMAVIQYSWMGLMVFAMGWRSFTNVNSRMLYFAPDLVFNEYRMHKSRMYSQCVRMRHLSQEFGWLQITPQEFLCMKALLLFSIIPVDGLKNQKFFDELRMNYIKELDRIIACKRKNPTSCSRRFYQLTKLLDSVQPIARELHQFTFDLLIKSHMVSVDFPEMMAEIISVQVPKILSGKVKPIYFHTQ
# Chain of human Peroxisome Proliferator-activated Receptor alpha (PPARa), PPARA (gene 5465) (Q07869 whole entry, looked up): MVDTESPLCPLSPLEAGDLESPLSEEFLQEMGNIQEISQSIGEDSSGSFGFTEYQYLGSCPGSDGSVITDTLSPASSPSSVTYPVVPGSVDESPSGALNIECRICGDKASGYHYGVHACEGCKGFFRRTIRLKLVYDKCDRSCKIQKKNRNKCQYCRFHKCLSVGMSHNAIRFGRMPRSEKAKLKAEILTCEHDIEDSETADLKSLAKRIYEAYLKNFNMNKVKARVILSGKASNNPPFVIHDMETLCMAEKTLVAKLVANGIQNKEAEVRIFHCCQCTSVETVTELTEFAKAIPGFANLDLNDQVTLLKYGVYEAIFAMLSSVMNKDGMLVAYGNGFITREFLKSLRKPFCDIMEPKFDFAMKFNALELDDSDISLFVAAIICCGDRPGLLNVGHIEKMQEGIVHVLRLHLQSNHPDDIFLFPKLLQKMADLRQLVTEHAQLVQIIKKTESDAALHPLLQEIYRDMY
# Chain of Estrogen receptor (Homo sapiens) (P03372 whole entry, looked up, the tested form may be a part): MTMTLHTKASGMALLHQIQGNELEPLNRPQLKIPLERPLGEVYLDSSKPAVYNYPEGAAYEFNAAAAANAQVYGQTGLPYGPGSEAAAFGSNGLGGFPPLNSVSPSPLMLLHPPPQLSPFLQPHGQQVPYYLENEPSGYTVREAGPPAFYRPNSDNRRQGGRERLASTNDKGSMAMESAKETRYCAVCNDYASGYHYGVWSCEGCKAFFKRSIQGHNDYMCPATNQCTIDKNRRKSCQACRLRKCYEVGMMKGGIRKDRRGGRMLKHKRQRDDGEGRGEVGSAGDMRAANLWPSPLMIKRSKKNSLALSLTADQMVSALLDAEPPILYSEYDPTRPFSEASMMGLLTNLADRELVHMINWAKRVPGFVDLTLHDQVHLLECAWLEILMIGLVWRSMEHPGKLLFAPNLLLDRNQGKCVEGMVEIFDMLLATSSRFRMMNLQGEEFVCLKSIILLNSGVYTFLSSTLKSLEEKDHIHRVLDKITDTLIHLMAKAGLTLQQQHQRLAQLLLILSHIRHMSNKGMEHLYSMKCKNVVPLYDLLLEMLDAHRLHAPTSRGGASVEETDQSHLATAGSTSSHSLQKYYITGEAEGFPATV
# Chain of Estrogen receptor beta (Homo sapiens) (Q92731 whole entry, looked up, the tested form may be a part): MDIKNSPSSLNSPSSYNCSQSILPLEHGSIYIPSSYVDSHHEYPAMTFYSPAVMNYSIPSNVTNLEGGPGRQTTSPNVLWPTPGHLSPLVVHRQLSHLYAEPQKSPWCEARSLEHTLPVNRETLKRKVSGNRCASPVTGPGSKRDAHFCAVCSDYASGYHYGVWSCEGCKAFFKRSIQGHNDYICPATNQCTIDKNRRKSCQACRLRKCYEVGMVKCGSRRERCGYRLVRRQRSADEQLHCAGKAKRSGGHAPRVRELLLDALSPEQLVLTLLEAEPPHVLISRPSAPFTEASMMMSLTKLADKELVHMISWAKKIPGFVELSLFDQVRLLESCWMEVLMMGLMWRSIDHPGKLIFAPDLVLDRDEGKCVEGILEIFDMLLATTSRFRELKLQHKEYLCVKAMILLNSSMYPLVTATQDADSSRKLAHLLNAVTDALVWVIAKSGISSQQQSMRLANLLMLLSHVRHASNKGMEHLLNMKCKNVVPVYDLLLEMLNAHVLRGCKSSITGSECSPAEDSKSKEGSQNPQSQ
# Chain of PGR (gene 5241) (P06401 whole entry, looked up): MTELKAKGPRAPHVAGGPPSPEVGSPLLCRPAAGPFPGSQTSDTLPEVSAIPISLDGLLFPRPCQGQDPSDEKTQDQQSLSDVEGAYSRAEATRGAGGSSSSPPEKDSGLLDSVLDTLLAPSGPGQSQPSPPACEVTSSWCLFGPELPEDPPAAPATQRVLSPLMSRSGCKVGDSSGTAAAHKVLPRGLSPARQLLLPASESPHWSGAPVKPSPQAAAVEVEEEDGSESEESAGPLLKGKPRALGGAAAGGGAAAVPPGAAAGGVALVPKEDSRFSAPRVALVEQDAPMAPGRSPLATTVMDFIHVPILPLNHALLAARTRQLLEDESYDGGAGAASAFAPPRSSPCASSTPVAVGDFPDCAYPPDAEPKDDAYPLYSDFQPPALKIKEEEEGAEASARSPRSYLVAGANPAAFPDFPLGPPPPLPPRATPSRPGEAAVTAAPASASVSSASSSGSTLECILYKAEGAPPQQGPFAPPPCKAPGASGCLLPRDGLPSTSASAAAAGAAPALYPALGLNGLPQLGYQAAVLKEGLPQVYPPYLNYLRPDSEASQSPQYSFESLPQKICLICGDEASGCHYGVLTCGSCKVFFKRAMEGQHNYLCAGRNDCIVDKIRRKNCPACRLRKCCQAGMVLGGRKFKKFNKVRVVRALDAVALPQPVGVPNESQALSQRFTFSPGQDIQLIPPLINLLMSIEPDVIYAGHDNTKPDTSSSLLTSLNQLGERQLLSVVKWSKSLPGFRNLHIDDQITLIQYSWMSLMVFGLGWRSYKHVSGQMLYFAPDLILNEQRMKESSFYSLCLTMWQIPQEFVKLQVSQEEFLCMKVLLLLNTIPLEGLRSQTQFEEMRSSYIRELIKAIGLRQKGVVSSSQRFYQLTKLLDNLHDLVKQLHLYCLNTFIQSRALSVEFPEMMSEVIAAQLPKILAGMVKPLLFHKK
# Chain of chimpanzee Androgen Receptor (AR), AR (gene 747460) (O97775 whole entry, looked up): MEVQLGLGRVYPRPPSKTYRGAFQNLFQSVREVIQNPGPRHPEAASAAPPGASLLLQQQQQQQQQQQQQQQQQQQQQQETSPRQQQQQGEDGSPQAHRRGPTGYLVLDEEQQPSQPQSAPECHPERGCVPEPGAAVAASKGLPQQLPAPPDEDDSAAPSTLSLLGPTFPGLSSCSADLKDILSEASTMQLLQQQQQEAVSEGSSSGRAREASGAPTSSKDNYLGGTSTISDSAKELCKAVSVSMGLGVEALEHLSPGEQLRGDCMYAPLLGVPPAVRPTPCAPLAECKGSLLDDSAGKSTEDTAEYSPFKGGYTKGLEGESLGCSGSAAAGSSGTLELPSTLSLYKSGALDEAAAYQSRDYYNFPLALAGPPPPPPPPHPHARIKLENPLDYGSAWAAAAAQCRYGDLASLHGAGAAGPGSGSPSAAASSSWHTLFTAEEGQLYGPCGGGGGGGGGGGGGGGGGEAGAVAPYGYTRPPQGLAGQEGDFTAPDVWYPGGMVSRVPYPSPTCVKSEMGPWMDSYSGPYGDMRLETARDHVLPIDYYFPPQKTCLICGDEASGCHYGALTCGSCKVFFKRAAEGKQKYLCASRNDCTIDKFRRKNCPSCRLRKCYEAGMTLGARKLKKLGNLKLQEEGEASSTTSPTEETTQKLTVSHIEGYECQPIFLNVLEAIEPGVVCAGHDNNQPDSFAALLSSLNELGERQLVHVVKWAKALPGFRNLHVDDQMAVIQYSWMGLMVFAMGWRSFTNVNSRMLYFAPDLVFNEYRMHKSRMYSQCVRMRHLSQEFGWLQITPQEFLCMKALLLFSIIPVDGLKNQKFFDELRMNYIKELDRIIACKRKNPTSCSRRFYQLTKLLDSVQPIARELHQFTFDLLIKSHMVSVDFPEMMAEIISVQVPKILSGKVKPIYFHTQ
# Chain of human Thyroid Receptor Alpha (TRa), THRA (gene 7067) (P10827 whole entry, looked up): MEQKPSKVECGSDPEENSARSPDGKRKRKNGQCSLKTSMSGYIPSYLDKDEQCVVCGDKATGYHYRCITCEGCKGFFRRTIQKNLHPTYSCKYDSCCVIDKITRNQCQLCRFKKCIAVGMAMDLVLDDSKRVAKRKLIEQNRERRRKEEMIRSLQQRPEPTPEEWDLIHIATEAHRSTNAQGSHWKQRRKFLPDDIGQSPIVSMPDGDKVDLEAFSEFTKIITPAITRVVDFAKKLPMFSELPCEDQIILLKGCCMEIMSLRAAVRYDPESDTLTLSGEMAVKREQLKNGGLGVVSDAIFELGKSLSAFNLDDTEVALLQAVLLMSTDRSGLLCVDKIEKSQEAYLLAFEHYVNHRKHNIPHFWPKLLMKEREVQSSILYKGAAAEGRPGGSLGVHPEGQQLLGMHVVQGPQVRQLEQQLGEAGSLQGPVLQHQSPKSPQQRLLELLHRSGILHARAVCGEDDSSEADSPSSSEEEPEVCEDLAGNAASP
smiles,measurement,setting,value
CC1=C(C)S(=O)(=O)CCS1(=O)=O,outcome,[1],inactive
same,outcome,[2],inactive
same,outcome,[3],inactive
same,outcome,[4],inactive
same,outcome,[5],inactive
same,outcome,PGR (gene 5241),inactive
CCOCCOCCO,outcome,[3],inactive
same,outcome,[4],inactive
COC(=O)[C@H]1[C@H]2C[C@@H]3c4[nH]c5cc(OC)ccc5c4CCN3C[C@H]2C[C@@H](OC(=O)c2cc(OC)c(OC)c(OC)c2)[C@@H]1OC,AC50,[6],19.2 µM (active)
O=C(O)c1[nH]n(-c2ccc(S(=O)(=O)O)cc2)c(=O)c1N=Nc1ccc(S(=O)(=O)O)cc1,outcome,[1],inactive
same,outcome,[2],inactive
same,outcome,[7],inactive
CC(=O)CC(c1ccccc1)c1c(O)c2ccccc2oc1=O (stereo unspecified),outcome,[6],inactive
CC(COCC(C)OC(=O)c1ccccc1)OC(=O)c1ccccc1 (stereo unspecified),outcome,[8],inactive
Cc1cn([C@H]2C=C[C@@H](CO)O2)c(=O)[nH]c1=O,outcome,[8],inactive
NCCOCCOCCN,outcome,[3],inactive
same,outcome,[4],inactive
same,outcome,[8],inactive
CC(C)(C)c1ccccc1,outcome,[8],inactive
same,outcome,[5],inactive
C=CCc1ccc(OC)c(OC)c1,outcome,[8],inactive
CC(N)=O,outcome,[8],inactive
Oc1ccccc1O,outcome,[8],inactive
same,outcome,[5],inactive
CC(=O)O,outcome,PGR (gene 5241),inactive
O=C(Oc1ccccc1)c1cccc(C(=O)Oc2ccccc2)c1,outcome,[3],inactive
same,outcome,[4],inactive
same,outcome,[8],inactive
same,outcome,[5],inactive
C=CCCCCCCCCCCCC,outcome,[3],inactive
same,outcome,[4],inactive
same,outcome,[8],inactive
CC(C)COC(=O)CCCCC(=O)OCC(C)C,outcome,[5],inactive
same,outcome,PGR (gene 5241),inactive
C/C=C/C=C/C(=O)O,outcome,[8],inactive
CCCCC(CC)CO (stereo unspecified),outcome,[8],inactive
Cc1cc(SC2=C(O)C[C@@](CCc3ccc(N)cc3)(C(C)C)OC2=O)c(C(C)(C)C)cc1CO,outcome,[3],inactive
same,outcome,[4],inactive
CC(=O)OC1CC(C)OC(C)O1 (stereo unspecified),outcome,[8],inactive
CCCCCCC(C=O)=Cc1ccccc1,outcome,[8],inactive
CCCCOC(=O)CCCCC(=O)OCCCC,outcome,[5],inactive
NC=O,outcome,[8],inactive
O=C(O)c1cccnc1,outcome,[8],inactive
same,outcome,PGR (gene 5241),inactive
CC(=O)OCC(COC(C)=O)OC(C)=O,outcome,[8],inactive
CC(C)c1cccc(C(C)C)c1NC(=O)NS(=O)(=O)c1cc(C(C)(C)O)co1,outcome,[8],inactive
same,outcome,[5],inactive
Nc1nc(Cl)nc2c1ncn2[C@H]1C[C@H](O)[C@@H](CO)O1,outcome,[5],inactive
C#CC(O)C(CC)CCCC (stereo unspecified),AC50,[3],72.6 µM (active)
same,AC50,[4],93.7 µM (active)
same,outcome,[8],inactive
C/C=C/c1ccc(OC)cc1,outcome,[8],inactive
OCC(O)CO,outcome,PGR (gene 5241),inactive
CO[C@@H]1COCC[C@@H]1N[C@@H]1CC[C@@](C(=O)N2CCc3ncc(C(F)(F)F)cc3C2)(C(C)C)C1,outcome,[8],inactive
same,outcome,PGR (gene 5241),inactive
O=C1O[C@H]([C@H](O)CO)C(O)=C1O,outcome,[8],inactive
